Measurements from PubChem BioAssay.
The source made the active and inactive calls.

Experiments:
[1] = E. coli DRC41 culture turbidity changes, primary screen, E. coli filamentation inducer project, strain DRC41, OD650, 48 h (AID 1152);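 note: E. coli MC1000 strain DRC41 lacking acrAB efflux pump and sulA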; settings: E. coli DRC41 (acrAB sulA), higher = more signal, called active from +8 up or from −8 down
[2] = small-molecule binders of probe aLefty1, primary screen, biochemical, small-molecule microarray, 635/667 nm fluorescence (AID 1153); settings: higher = more signal;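 note: score merges spot fluorescence with signal-to-noise ratio from the scanned slide images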
[3] = PSAC antagonists in infected red cells, primary screen, cell-based, P. falciparum Indochina, OD700, 1 h (AID 1154); settings: P. falciparum Indochina infected RBC osmotic lysis, higher = more signal, called active from +8 up or from −8 down
[4] = PSAC antagonists in infected red cells, primary screen, cell-based, P. falciparum Indochina, OD700, 2 h (AID 1155);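 note: lysis reports solute entry through the parasite surface anion channel PSAC; channel blockers reduce lysis of infected cells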; settings: P. falciparum Indochina infected erythrocytes, osmotic lysis OD700; higher = more signal, called active from +8 up or from −8 down
[5] = osmotic lysis modulators in infected erythrocytes, primary screen, PSAC antagonist project, cell-based, P. falciparum Indochina, OD700, 3 h (AID 1156); settings: higher = more signal, called active from +8 up or from −8 down
[6] = PSAC antagonists in infected red cells, primary screen, cell-based, P. falciparum Indochina, OD700, 18 h (AID 1157); settings: P. falciparum Indochina infected erythrocytes, osmotic lysis OD700, 18 h; higher = more signal, called active from +8 up or from −8 down
[7] = modulators of S6 phosphorylation in cells, primary screen, cell-based, A549, cytoblot, luminescence, serum-stimulated (AID 1158); settings: A549 phospho-S6 cytoblot, 5 h, higher = more signal;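 note: serum-stimulated A549 lung adenocarcinoma cells; signal is phosphorylated S6 detected by cytoblot immunostaining with HRP secondary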
[8] = biological target: NADPH oxidase 2 (Homo sapiens) (UniProt P04839); experiment: NOX2-dependent H2O2 signal modulators, primary screen, NOX inhibitor project, cell-based, HEK293-NOX2, PMA-stimulated, Amplex Red fluorescence (AID 1159); settings: 45 min, higher = more signal, called active from +8 up or from −8 down; note: test concentration not given here
Chain of NADPH oxidase 2 (Homo sapiens) (P04839 whole entry, looked up): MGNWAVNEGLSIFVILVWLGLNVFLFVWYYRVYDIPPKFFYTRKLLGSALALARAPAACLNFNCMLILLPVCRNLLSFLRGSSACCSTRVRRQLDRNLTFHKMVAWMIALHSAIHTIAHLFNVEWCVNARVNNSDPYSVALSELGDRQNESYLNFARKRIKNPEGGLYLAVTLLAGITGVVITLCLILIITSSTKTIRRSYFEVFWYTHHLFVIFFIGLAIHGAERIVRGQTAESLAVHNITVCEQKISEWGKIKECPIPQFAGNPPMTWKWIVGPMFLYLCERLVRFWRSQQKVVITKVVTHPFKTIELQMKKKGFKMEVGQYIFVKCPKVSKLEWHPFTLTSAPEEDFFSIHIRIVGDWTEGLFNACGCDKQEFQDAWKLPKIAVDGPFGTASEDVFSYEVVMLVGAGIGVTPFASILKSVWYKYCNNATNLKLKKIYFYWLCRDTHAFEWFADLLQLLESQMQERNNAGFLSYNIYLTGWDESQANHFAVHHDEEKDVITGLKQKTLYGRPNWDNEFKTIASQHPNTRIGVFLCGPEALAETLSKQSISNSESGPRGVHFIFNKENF

[9] = biological target: NADPH oxidase 4 (Homo sapiens) (UniProt Q9NPH5); experiment: NOX4-dependent H2O2 signal modulators, primary screen, NOX inhibitor project, cell-based, HEK293-NOX4, tetracycline-induced, Amplex Red fluorescence (AID 1160); settings: 45 min, higher = more signal, called active from +8 up or from −8 down
Chain of NADPH oxidase 4 (Homo sapiens) (Q9NPH5 whole entry, looked up): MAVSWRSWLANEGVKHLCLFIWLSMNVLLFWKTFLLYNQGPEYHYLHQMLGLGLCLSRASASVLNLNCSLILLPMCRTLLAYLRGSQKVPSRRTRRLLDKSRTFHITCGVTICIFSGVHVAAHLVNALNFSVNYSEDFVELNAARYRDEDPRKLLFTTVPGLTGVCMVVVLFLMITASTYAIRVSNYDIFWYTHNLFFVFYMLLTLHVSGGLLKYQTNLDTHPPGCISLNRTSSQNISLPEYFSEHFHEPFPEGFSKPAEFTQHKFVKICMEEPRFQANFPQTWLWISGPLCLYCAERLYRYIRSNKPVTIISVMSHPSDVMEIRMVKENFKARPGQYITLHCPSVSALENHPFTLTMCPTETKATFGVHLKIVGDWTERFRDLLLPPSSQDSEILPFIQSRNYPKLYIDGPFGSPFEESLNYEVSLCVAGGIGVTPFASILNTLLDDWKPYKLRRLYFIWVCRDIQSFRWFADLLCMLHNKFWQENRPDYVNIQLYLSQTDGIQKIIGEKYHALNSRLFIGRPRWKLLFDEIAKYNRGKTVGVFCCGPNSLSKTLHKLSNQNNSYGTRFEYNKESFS

[10] = biological target: NADPH oxidase 5 (Homo sapiens) (UniProt Q96PH1); experiment: NOX5-dependent H2O2 signal modulators, primary screen, NOX inhibitor project, cell-based, HEK293-NOX5, Amplex Red fluorescence (AID 1161); settings: HEK293-NOX5, ionomycin, 45 min, higher = more signal
Chain of NADPH oxidase 5 (Homo sapiens) (Q96PH1 whole entry, looked up): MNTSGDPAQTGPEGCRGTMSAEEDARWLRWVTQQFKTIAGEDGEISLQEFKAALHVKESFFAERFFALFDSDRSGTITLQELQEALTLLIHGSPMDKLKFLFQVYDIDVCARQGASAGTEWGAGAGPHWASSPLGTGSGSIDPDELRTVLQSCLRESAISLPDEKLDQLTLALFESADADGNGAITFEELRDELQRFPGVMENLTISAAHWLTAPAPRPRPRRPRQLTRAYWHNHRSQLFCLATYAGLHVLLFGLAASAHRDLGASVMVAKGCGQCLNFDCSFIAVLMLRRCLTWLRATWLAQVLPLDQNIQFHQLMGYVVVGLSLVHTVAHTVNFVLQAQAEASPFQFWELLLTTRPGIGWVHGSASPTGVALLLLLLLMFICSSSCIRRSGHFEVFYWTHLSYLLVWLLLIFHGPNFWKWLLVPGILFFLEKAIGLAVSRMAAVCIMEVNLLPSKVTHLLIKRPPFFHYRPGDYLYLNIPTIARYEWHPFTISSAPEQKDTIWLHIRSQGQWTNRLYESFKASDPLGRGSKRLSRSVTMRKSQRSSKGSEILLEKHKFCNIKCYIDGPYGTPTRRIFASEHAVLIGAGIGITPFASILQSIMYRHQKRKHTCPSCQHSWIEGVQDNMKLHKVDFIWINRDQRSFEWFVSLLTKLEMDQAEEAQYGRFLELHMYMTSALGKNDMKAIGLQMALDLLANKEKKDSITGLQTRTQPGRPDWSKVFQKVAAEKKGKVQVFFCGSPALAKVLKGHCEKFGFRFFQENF

CN1C(=O)C2C=CC(C(O)COCc3ccccc3)N(N(c3ccccc3)c3ccccc3)C2C1=O (stereo not given)
z-score [1]: -0.339 (inactive)
composite z-score [2]: 0.479
z-score [3]: 3.65 (inactive)
z-score [4]: 1.49 (inactive)
z-score [5]: 0.361 (inactive)
z-score [6]: 1.07 (inactive)
z-score [7]: -0.849
z-score [8]: 1.58 (inactive)
z-score [9]: -4.42 (inactive)
z-score [10]: 0.262

Cc1ccc(S[C@]2(C(=O)NCC(F)(F)F)CC(=O)N(Cc3ccccc3)[C@@H]2c2ccc(CO)cc2I)cc1
z-score [1]: -0.764 (inactive)
composite z-score [2]: 0.0355
z-score [3]: 4.23 (inactive)
z-score [4]: 0.283 (inactive)
z-score [5]: 0.173 (inactive)
z-score [6]: 0.279 (inactive)
z-score [7]: -0.404
z-score [8]: 1.22 (inactive)
z-score [9]: -1.33 (inactive)
z-score [10]: 0.776

CC(C)Cc1ccc(CN2CC[C@@H](NC(=O)Nc3ccccc3)C2)cc1
z-score [1]: -3.31 (inactive)
composite z-score [2]: -0.191
z-score [3]: 1.96 (inactive)
z-score [4]: 0.981 (inactive)
z-score [5]: 1.84 (inactive)
z-score [6]: 0.575 (inactive)
z-score [7]: -1.03
z-score [8]: -0.507 (inactive)
z-score [9]: -0.351 (inactive)
z-score [10]: -1.88

CCOC(=O)C[C@H]1[C@H](OC(=O)c2cc3ccccc3oc2=O)[C@@H](NC(=O)Cc2ccc(OC)cc2)c2cc(OCCCO)ccc2N1C(=O)c1ccc2ccccc2n1
z-score [1]: 0.96 (inactive)
composite z-score [2]: -0.0046
z-score [3]: 9.52 (active)
z-score [4]: 0.85 (inactive)
z-score [5]: 0.785 (inactive)
z-score [6]: 0.305 (inactive)
z-score [7]: 0.336
z-score [8]: 1.71 (inactive)
z-score [9]: 1.34 (inactive)
z-score [10]: 1.53

C=C(C)C1CCC(C(O)C2C=CC3C(=O)N(C)C(=O)C3N2N2CCCCC2)CC1 (stereo not given)
z-score [1]: -1.09 (inactive)
composite z-score [2]: 0.336
z-score [3]: 1.23 (inactive)
z-score [4]: 0.737 (inactive)
z-score [5]: 0.302 (inactive)
z-score [6]: 1.37 (inactive)
z-score [7]: -1.41
z-score [8]: -0.128 (inactive)
z-score [9]: 0.773 (inactive)
z-score [10]: 0.0159

CC(C)[Si](C#CCCCC#N)(O[C@H](c1ccccc1)c1cn([C@H](CO)Cc2ccccc2)nn1)C(C)C
z-score [1]: 1.72 (inactive)
composite z-score [2]: -0.187
z-score [3]: 1.31 (inactive)
z-score [4]: 0.4 (inactive)
z-score [5]: -0.138 (inactive)
z-score [6]: 0.0616 (inactive)
z-score [7]: -0.013
z-score [8]: -0.777 (inactive)
z-score [9]: 0.789 (inactive)
z-score [10]: 0.317

COc1ccc(CCNC(=O)[C@@H]2c3ccccc3C(=O)N(Cc3cc(C(F)(F)F)cc(C(F)(F)F)c3)[C@H]2c2ccc(CO)cc2)cc1
z-score [1]: 0.0073 (inactive)
composite z-score [2]: 0.108
z-score [3]: 4.55 (inactive)
z-score [4]: 0.383 (inactive)
z-score [5]: 0.767 (inactive)
z-score [6]: 0.233 (inactive)
z-score [7]: 0.154
z-score [8]: -1.75 (inactive)
z-score [9]: 0.194 (inactive)
z-score [10]: -0.077

[N-]=[N+]=NCc1ccccc1[C@H]1OC(c2ccc(OCCCO)cc2)=N[C@@]1(CCS(=O)(=O)c1ccccc1)C(=O)NCC(O)CO (stereo not given in full)
z-score [1]: -0.0559 (inactive)
composite z-score [2]: 0.675
z-score [3]: 27.1 (active)
z-score [4]: 21.1 (active)
z-score [5]: 2.23 (inactive)
z-score [6]: 2.78 (inactive)
z-score [7]: 0.123
z-score [8]: 1.47 (inactive)
z-score [9]: 1.1 (inactive)
z-score [10]: 1.64

NC(=O)NCC#Cc1ccc2c(c1)[C@]1(C(=O)N2)[C@H](C(=O)O)[C@H]2C(=O)O[C@H](c3ccccc3)[C@H](c3ccccc3)N2[C@@H]1c1ccc(OCCO)cc1
z-score [1]: 0.215 (inactive)
composite z-score [2]: -0.147
z-score [3]: 3.93 (inactive)
z-score [4]: 0.523 (inactive)
z-score [5]: 0.643 (inactive)
z-score [6]: 0.247 (inactive)
z-score [7]: 0.235
z-score [8]: 2.78 (inactive)
z-score [9]: 1.14 (inactive)
z-score [10]: -0.0124

C=CCC(OC(C)=O)[C@@H]1[C@@H](N(Cc2cc3ccccc3o2)C(=O)c2ccc(-c3ccccc3)cc2)c2cc(OCCCO)ccc2N1C(=O)c1ccc2ccccc2c1 (stereo not given in full)
z-score [1]: -0.966 (inactive)
composite z-score [2]: 0.187
z-score [3]: 0.923 (inactive)
z-score [4]: 0.354 (inactive)
z-score [5]: 0.216 (inactive)
z-score [6]: 0.161 (inactive)
z-score [7]: -0.109
z-score [8]: -1.08 (inactive)
z-score [9]: -0.72 (inactive)
z-score [10]: 0.869

N#Cc1ccc(NN2C(C(O)c3ccc(F)cc3)C=CC3C(=O)N(c4ccccc4)C(=O)C32)cc1 (stereo not given)
z-score [1]: -0.922 (inactive)
composite z-score [2]: 1.03
z-score [3]: 8.09 (active)
z-score [4]: 1.4 (inactive)
z-score [5]: 1.36 (inactive)
z-score [6]: 1.29 (inactive)
z-score [7]: -0.491
z-score [8]: -1.33 (inactive)
z-score [9]: -4.55 (inactive)
z-score [10]: -2.9

COc1ccc(C(O)C2C=CC3C(=O)N(c4ccccc4)C(=O)C3N2Nc2ccc([N+](=O)[O-])cc2)cc1 (stereo not given)
z-score [1]: -1.35 (inactive)
composite z-score [2]: 0.987
z-score [3]: 14.3 (active)
z-score [4]: 2.49 (inactive)
z-score [5]: 0.547 (inactive)
z-score [6]: 1.24 (inactive)
z-score [7]: -0.727
z-score [8]: -0.897 (inactive)
z-score [9]: -2.79 (inactive)
z-score [10]: -2.72

O=C1O[C@H](c2ccccc2)[C@H](c2ccccc2)N2[C@H]1[C@@H](C(=O)Nc1nc3ccccc3s1)[C@]1(C(=O)Nc3ccc(C#CCCO)cc31)[C@H]2c1ccc(O)cc1
z-score [1]: -0.742 (inactive)
composite z-score [2]: 0.026
z-score [3]: 0.402 (inactive)
z-score [4]: 1.05 (inactive)
z-score [5]: -5.42 (inactive)
z-score [6]: 1.23 (inactive)
z-score [7]: -0.263
z-score [8]: 1.08 (inactive)
z-score [9]: 0.38 (inactive)
z-score [10]: -0.901

OCC1CC(c2ccccc2)=NO1 (stereo not given)
z-score [1]: 0.727 (inactive)
composite z-score [2]: 0.0278
z-score [3]: 5.51 (inactive)
z-score [4]: 0.623 (inactive)
z-score [5]: -0.182 (inactive)
z-score [6]: 0.206 (inactive)
z-score [7]: 0.137
z-score [8]: -1.17 (inactive)
z-score [9]: -0.137 (inactive)
z-score [10]: 0.273

COc1ccc([Si](C)(C)[C@@H]2[C@@H](CCn3cc([C@H](O)c4ccccc4)nn3)O[C@]3(C(=O)N(Cc4ccc(N5CCC5=O)cc4)c4ccccc43)[C@H]2C)cc1
z-score [1]: 0.893 (inactive)
composite z-score [2]: -0.696
z-score [3]: 18.8 (active)
z-score [4]: 4.31 (inactive)
z-score [5]: 1.66 (inactive)
z-score [6]: 1.19 (inactive)
z-score [7]: 0.759
z-score [8]: 0.193 (inactive)
z-score [9]: 1.08 (inactive)
z-score [10]: 1.7

Cc1ccc(S[C@]2(C(=O)O)CC(=O)N(C3Cc4ccccc4C3)[C@@H]2c2ccc(CO)cc2)cc1
z-score [1]: -0.0458 (inactive)
composite z-score [2]: 0.212
z-score [3]: 3.54 (inactive)
z-score [4]: -0.273 (inactive)
z-score [5]: 0.385 (inactive)
z-score [6]: -0.333 (inactive)
z-score [7]: -0.401
z-score [8]: -0.0451 (inactive)
z-score [9]: -0.498 (inactive)
z-score [10]: 1.58

COC(=O)CCCCCCC(=O)Nc1ccc(NC(=O)CCCC[P+](c2ccccc2)(c2ccccc2)c2ccccc2)cc1
z-score [1]: -12.4 (active)
composite z-score [2]: -0.0601
z-score [3]: 25.6 (active)
z-score [4]: 9.83 (active)
z-score [5]: 1.95 (inactive)
z-score [6]: 1.43 (inactive)
z-score [7]: 0.274
z-score [8]: -0.765 (inactive)
z-score [9]: 0.429 (inactive)
z-score [10]: 0.0901

COc1cc2c(cc1OC)CN(C(=O)[C@@H]1[C@H]3C(=O)O[C@H](c4ccccc4)[C@H](c4ccccc4)N3[C@H](c3ccc(OCCO)cc3)[C@@]13C(=O)Nc1ccc(C#CC4(O)CCCCCC4)cc13)CC2
z-score [1]: 3.13 (inactive)
composite z-score [2]: 0.246
z-score [3]: 4.33 (inactive)
z-score [4]: 1.05 (inactive)
z-score [5]: 0.785 (inactive)
z-score [6]: -1.27 (inactive)
z-score [7]: 2.48
z-score [8]: 0.737 (inactive)
z-score [9]: 0.802 (inactive)
z-score [10]: 1.82

COC(=O)[C@@]1(Cc2ccc(OC)cc2)[C@H]2c3cc(C(=O)N(C)C)n(Cc4ccc(Cl)c(C(F)(F)F)c4)c3C[C@H]2CN1C(=O)c1ccccc1
z-score [1]: -1.4 (inactive)
composite z-score [2]: 0.357
z-score [3]: 7.57 (inactive)
z-score [4]: 1.42 (inactive)
z-score [5]: 1.01 (inactive)
z-score [6]: 1.21 (inactive)
z-score [7]: -0.264
z-score [8]: 1.19 (inactive)
z-score [9]: -0.227 (inactive)
z-score [10]: 1.57

C=C[C@@H](COC(C)=O)N(C(=O)OC(C)(C)C)S(=O)(=O)c1ccc(Br)cc1
z-score [1]: 0.336 (inactive)
composite z-score [2]: -0.105
z-score [3]: 0.478 (inactive)
z-score [4]: -0.145 (inactive)
z-score [5]: 0.14 (inactive)
z-score [6]: 0.0566 (inactive)
z-score [7]: -0.178
z-score [8]: -1.47 (inactive)
z-score [9]: -0.744 (inactive)
z-score [10]: -1.23

C=C(COC)C(=O)CC[C@@H](OC(=O)c1cccnc1)c1ccc(OCCO)cc1
z-score [1]: -0.717 (inactive)
composite z-score [2]: 0.235
z-score [3]: 7.63 (inactive)
z-score [4]: 2.3 (inactive)
z-score [5]: -1.61 (inactive)
z-score [6]: 1.21 (inactive)
z-score [7]: -0.482
z-score [8]: 0.838 (inactive)
z-score [9]: 0.211 (inactive)
z-score [10]: -2.85

NC(N)=NCCCn1cc(CNC(=O)[C@@H](N)Cc2ccccc2)nn1
z-score [1]: -0.929 (inactive)
composite z-score [2]: -0.0171
z-score [3]: -0.174 (inactive)
z-score [4]: 0.0333 (inactive)
z-score [5]: -0.561 (inactive)
z-score [6]: 0.36 (inactive)
z-score [7]: 0.243
z-score [8]: -2 (inactive)
z-score [9]: 0.227 (inactive)
z-score [10]: -0.264
